Experimental findings from PubChem BioAssay (EPA / NIEHS) are described below.

Molecules are shown by their SMILES. The source made the active and inactive calls. The calls were made as follows: active = hit-call score of the fitted dose curve at least 0.9, where 1 is the maximum; inactive = score below 0.9.

Assay [1] in a line: ATG_E_Box_CIS: Attagene CIS-FACTORIAL HepG2 Assay for human Enhancer Box (E-box) (AID 2282936). To be noted: HepG2 E-box cis-reporter transcription, actives raise or lower the signal. The procedure, abridged:
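DMSO served as negative control and baseline for bidirectional fitting. Human hepatoma HepG2 cells, transiently transfected with cis-reporter constructs, were dosed 24 h; reporter mRNA read by RT-PCR and capillary electrophoresis.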

Assay [2] in a line: ATG_M_61_CIS: Attagene CIS-FACTORIAL HepG2 Assay for M61 Transcription Factor (Internal Marker) (AID 2282937). To be noted: HepG2 Attagene CIS-FACTORIAL M61 internal marker reporter; actives raise or lower the signal. The procedure, abridged: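 Background-control endpoint: HepG2 cells with cis-regulated reporter constructs, 24 h exposure, reporter mRNA detected via fluorescent primer extension and capillary electrophoresis; values from bidirectional fitting with DMSO baseline.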

The nature of assay [3]: ATG_EGR_CIS: Attagene CIS-FACTORIAL HepG2 Assay for human Early Growth Response 1 (EGR1) (AID 2282938). To be noted: HepG2 Attagene CIS-FACTORIAL EGR reporter mRNA; actives raise or lower the signal. The procedure, abridged:
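Endpoint derived by bidirectional fitting versus DMSO vehicle. Method: cis-promoter reporter units transfected into HepG2, 24 h dosing, RNA isolation, RT-PCR with 6-FAM primer extension and HpaI digestion, then capillary electrophoresis fluorescence detection.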

The nature of assay [4]: ATG_M_19_CIS: Attagene CIS-FACTORIAL HepG2 Assay for M19 Transcription Factor (Internal Marker) (AID 2282939). To be noted: HepG2 Attagene CIS-FACTORIAL M19 internal marker reporter; actives raise or lower the signal. The procedure, abridged: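 HepG2 cells transiently transfected with cis-regulated multiplexed reporter units, dosed 24 h. Reporter mRNA quantified by RT-PCR and capillary electrophoresis; internal background marker fitted bidirectionally versus DMSO.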

The nature of assay [5]: ATG_ERE_CIS: Attagene CIS-FACTORIAL HepG2 Assay for Estrogen Response Element (ERE) (AID 2282940). The following applies: HepG2 ERE cis-reporter, Attagene RNA transcript; actives raise or lower the signal. The procedure, abridged:
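HepG2 cells transiently transfected with multiplexed cis-element reporter units, measuring endogenous transcription factor activity; ERE reporter mRNA quantified after 24 h exposure by RT-PCR, fluorescent labelling, HpaI digestion and capillary electrophoresis. Bidirectional change versus DMSO.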

A short description of assay [6]: ATG_Ets_CIS: Attagene CIS-FACTORIAL HepG2 Assay for human Erythroblast Transformation Specific (ETS) (AID 2282941). To be noted: HepG2 ETS cis-reporter transcription, actives raise or lower the signal. The procedure, abridged: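 After transient cis-reporter transfection, HepG2 cells receive test chemical for 24 h. Reporter mRNA levels, measured by RT-PCR and capillary electrophoresis fluorescence, are analysed bidirectionally relative to the DMSO baseline.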

Assay [7] has as its target Hepatocyte nuclear factor 3-beta (Homo sapiens) (UniProt Q9Y261). Kind of assay: ATG_FoxA2_CIS: Attagene CIS-FACTORIAL HepG2 Assay for human Forkhead box A2 (FOXA2) (AID 2282942). The following applies: HepG2 cis-reporter transcription factor activity, 24 h; actives raise or lower the signal. The procedure, abridged:
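Measured: reporter mRNA induction or loss in HepG2 transiently carrying multiple cis-regulated reporter units, 24 h after dosing. Quantified by RT-PCR plus capillary electrophoresis, normalised to DMSO.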

Assay [8] in a line: ATG_FoxO_CIS: Attagene CIS-FACTORIAL HepG2 Assay for human Forkhead box O (FoxO) (AID 2282943). The following applies: HepG2 Attagene cis-reporter, FoxO element, mRNA; actives raise or lower the signal. The procedure, abridged:
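Endogenous transcription factor activity read from multiplexed cis-promoter reporter transcripts in transiently transfected HepG2, 24 h after dosing. Reporter RNA measured via RT-PCR plus capillary electrophoresis of FAM-labeled products; gain or loss relative to DMSO.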

Assay [9] in a line: ATG_GATA_CIS: Attagene CIS-FACTORIAL HepG2 Assay for human GATA Binding Protein (AID 2282944). To be noted: HepG2 GATA cis-element reporter, Attagene multiplex mRNA; actives raise or lower the signal. The procedure, abridged: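 HepG2 cells transiently transfected with multiplexed cis-element reporter units measure endogenous GATA activity; after 24 h compound exposure, reporter mRNA quantified by RT-PCR and capillary electrophoresis. Changes fitted in both directions vs DMSO.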

Assay [10] is described as follows: ATG_GLI_CIS: Attagene CIS-FACTORIAL HepG2 Assay for human Zinc Finger Protein GLI1 (AID 2282945). To be noted: HepG2, Attagene cis-factorial reporter mRNA, GLI element; actives raise or lower the signal. The procedure, abridged: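 Bidirectional curve fits relative to DMSO, using reporter mRNA levels from RT-PCR plus capillary electrophoresis. Cells were HepG2 transiently carrying cis-regulated reporter constructs, harvested 24 h after dosing.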

The nature of assay [11]: ATG_GRE_CIS: Attagene CIS-FACTORIAL HepG2 Assay for human Glucocorticoid Response Elements (GRE) (AID 2282947). The following applies: HepG2 GRE cis-reporter, Attagene multiplex mRNA; actives raise or lower the signal. The procedure, abridged: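 Assay uses human hepatoma HepG2 cells transfected with cis-promoter reporter units, exposed 24 h. mRNA from reporters detected by RT-PCR plus capillary electrophoresis; DMSO serves as negative control and baseline.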

The nature of assay [12]: ATG_ISRE_CIS: Attagene CIS-FACTORIAL HepG2 Assay for human Interferon Regulatory Factor 1 (IRF1) binding to an Interferon-Stimulated Response Element (ISRE) (AID 2282948). The following applies: HepG2 ISRE cis-reporter (Attagene), mRNA transcription readout; actives raise or lower the signal. The procedure, abridged: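 Quantitation relies on labelled RT-PCR fragments separated by capillary electrophoresis. Human HepG2 cells bearing cis-promoter reporter constructs were treated 24 h; DMSO served as baseline for bidirectional fitting.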

The nature of assay [13]: ATG_M_32_CIS: Attagene CIS-FACTORIAL HepG2 Assay for M32 Transcription Factor (Internal Marker) (AID 2282949).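 Also: background control marker of the multiplexed CIS panel rather than a real target.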 The following applies: HepG2 Attagene cis-factorial M32 reporter, mRNA; actives raise or lower the signal. The procedure, abridged:
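Following 24 h chemical exposure of HepG2 cells transiently expressing cis-promoter reporter constructs, reporter transcript levels were determined by RT-PCR with fluorescent labelling and capillary electrophoresis, then fitted bidirectionally against DMSO.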

The nature of assay [14]: ATG_M_06_CIS: Attagene CIS-FACTORIAL HepG2 Assay for M06 Transcription Factor (Internal Marker) (AID 2282950). The following applies: HepG2 Attagene CIS-FACTORIAL M06 internal marker reporter; actives raise or lower the signal. The procedure, abridged: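 Internal background marker within multiplexed cis-reporter HepG2 system. Cells transiently transfected, dosed 24 h; reporter mRNA measured by RT-PCR, HpaI digestion and capillary electrophoresis. Bidirectional fit relative to DMSO.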

In assay [15] the target is Hypoxia-inducible factor 1-alpha (Homo sapiens) (UniProt Q16665). Kind of assay: ATG_HIF1a_CIS: Attagene CIS-FACTORIAL HepG2 Assay for human Hypoxia Inducible Factor 1 (HIF1A) (AID 2282951). The following applies: HepG2 Attagene cis-factorial HIF1a reporter transcription; actives raise or lower the signal. The procedure, abridged: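 Dosed 24 h, transfected HepG2 cells yielded total RNA whose reporter transcripts were RT-PCR-amplified and sized by capillary electrophoresis using fluorescent labelling; DMSO defined baseline, with gain and loss of signal both fitted.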

The target in assay [16] is Hepatocyte nuclear factor 6 (Homo sapiens) (UniProt Q9UBC0). Kind of assay: ATG_HNF6_CIS: Attagene CIS-FACTORIAL HepG2 Assay for human Hepatocyte Nuclear Factor 6 (HNF6) (AID 2282952). The following applies: HepG2 Attagene cis-factorial HNF6 reporter transcription; actives raise or lower the signal. The procedure, abridged: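 Transiently transfected HepG2 cells expressing cis-regulated reporter transcription units were exposed to chemical for 24 h in a 24-well format. Reporter transcript abundance was determined by fluorescence capillary electrophoresis.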

The target in assay [17] is Heat shock factor protein 1 (Homo sapiens) (UniProt Q00613). Briefly: ATG_HSE_CIS: Attagene CIS-FACTORIAL HepG2 Assay for human Heat Shock Transcription Factor 1 (HSE) (AID 2282953). To be noted: HepG2 HSE cis-reporter, Attagene RNA transcription; actives raise or lower the signal. The procedure, abridged:
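HepG2 cells transfected with cis-promoter reporter units sensing endogenous transcription factor activity; reporter mRNA quantified 24 h post-dose by RT-PCR and capillary electrophoresis of 6-FAM-labelled products. Bidirectional fitting against DMSO.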

A short description of assay [18]: ATG_MRE_CIS: Attagene CIS-FACTORIAL HepG2 Assay for human Metal Responsive Element (MRE) (AID 2282954). The following applies: HepG2 MRE cis-reporter transcription, Attagene multiplex; actives raise or lower the signal. The procedure, abridged: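 After a 24 h chemical exposure, transiently transfected HepG2 cells yield RNA whose reporter sequences are amplified, FAM-labelled and sized by capillary electrophoresis. Curves are fitted bidirectionally relative to DMSO.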

The target of assay [19] is Bile acid receptor (Homo sapiens) (UniProt Q96RI1). Briefly: ATG_IR1_CIS: Attagene CIS-FACTORIAL HepG2 Assay for human Nuclear Receptor Subfamily 1 Group H Member 4 (NR1H4), IR1 submotif (AID 2282946). To be noted: IR1 reporter transcription, actives raise or lower the signal. The procedure, abridged: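 Cells (human HepG2) carry transiently transfected cis-promoter reporter transcription units. Compounds are incubated 24 h, total RNA is reverse-transcribed and amplified, and labelled fragments are resolved by capillary electrophoresis. Curves use DMSO as baseline.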

A short description of assay [20]: ATG_PBREM_CIS: Attagene CIS-FACTORIAL HepG2 Assay for human Phenobarbital-responsive Enhancer Module (PBREM) (AID 2282955). The following applies: HepG2 PBREM cis-reporter, Attagene multiplexed transcription; actives raise or lower the signal. The procedure, abridged: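 Transfected liver-derived HepG2 cells exposed 24 h; PBREM reporter transcript quantified via RT-PCR and capillary electrophoresis, with activity in either direction referenced to DMSO.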

Heat shock factor protein 1 (Homo sapiens), sequence (Q00613 whole entry, looked up): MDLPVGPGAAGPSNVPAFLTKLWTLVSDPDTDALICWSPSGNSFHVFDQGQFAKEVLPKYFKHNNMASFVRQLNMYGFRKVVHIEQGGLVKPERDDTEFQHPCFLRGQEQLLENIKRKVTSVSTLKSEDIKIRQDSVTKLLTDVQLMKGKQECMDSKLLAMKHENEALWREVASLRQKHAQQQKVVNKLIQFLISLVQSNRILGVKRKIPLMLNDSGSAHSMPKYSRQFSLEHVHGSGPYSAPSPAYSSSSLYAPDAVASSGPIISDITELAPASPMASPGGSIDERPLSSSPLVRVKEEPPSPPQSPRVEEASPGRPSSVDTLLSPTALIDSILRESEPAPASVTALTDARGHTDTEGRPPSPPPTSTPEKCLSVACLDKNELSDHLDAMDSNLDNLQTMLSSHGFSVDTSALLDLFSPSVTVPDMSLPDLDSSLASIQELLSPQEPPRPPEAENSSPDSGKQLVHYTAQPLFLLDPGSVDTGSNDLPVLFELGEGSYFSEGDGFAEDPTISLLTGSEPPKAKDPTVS
Hypoxia-inducible factor 1-alpha (Homo sapiens), sequence (Q16665 whole entry, looked up): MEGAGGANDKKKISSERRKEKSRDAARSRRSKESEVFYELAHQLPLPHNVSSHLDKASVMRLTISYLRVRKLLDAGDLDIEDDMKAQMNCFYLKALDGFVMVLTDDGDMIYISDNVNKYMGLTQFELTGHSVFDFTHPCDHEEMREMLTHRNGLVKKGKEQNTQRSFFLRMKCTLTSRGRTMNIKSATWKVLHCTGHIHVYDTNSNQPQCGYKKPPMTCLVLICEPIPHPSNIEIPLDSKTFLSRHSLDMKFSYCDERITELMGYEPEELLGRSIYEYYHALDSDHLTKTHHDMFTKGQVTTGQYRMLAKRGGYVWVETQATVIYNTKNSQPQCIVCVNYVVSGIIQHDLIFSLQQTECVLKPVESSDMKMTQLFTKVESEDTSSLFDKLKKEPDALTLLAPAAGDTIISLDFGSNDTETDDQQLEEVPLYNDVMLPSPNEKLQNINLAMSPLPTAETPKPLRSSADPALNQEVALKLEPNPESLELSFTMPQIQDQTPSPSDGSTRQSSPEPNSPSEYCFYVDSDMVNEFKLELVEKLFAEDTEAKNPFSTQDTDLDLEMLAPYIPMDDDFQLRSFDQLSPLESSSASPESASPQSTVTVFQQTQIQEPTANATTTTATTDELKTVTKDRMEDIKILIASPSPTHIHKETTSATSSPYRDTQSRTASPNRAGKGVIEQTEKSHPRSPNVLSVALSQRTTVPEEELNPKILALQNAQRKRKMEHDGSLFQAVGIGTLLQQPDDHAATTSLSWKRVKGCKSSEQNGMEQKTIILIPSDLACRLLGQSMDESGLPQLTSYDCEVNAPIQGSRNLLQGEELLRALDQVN
Hepatocyte nuclear factor 3-beta (Homo sapiens), sequence (Q9Y261 whole entry, looked up): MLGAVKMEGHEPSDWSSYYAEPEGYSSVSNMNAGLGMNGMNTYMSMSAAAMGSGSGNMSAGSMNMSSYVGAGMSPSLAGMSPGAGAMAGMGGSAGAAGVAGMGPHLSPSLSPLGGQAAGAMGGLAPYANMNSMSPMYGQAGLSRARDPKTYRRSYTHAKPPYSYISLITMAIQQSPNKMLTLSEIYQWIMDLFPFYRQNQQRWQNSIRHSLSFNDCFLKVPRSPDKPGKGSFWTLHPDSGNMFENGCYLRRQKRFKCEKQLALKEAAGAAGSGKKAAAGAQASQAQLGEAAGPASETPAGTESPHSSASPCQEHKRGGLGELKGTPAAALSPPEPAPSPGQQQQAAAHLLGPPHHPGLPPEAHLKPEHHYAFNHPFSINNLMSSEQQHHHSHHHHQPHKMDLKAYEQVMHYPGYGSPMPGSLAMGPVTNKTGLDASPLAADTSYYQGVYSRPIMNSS
Hepatocyte nuclear factor 6 (Homo sapiens), sequence (Q9UBC0 whole entry, looked up): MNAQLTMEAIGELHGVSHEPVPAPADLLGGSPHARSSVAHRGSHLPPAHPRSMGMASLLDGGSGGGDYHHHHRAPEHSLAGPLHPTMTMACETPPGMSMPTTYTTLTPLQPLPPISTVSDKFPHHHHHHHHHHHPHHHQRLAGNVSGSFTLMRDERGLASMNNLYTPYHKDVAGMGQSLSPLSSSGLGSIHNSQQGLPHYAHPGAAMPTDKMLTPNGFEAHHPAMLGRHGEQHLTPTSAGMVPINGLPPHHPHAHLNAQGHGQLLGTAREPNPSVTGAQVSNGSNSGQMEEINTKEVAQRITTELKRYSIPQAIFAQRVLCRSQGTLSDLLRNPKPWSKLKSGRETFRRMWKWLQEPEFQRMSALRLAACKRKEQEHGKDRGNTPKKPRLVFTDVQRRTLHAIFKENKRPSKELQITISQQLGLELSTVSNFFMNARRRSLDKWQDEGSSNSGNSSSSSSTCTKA
Bile acid receptor (Homo sapiens), sequence (Q96RI1 whole entry, looked up, the tested form may be a part): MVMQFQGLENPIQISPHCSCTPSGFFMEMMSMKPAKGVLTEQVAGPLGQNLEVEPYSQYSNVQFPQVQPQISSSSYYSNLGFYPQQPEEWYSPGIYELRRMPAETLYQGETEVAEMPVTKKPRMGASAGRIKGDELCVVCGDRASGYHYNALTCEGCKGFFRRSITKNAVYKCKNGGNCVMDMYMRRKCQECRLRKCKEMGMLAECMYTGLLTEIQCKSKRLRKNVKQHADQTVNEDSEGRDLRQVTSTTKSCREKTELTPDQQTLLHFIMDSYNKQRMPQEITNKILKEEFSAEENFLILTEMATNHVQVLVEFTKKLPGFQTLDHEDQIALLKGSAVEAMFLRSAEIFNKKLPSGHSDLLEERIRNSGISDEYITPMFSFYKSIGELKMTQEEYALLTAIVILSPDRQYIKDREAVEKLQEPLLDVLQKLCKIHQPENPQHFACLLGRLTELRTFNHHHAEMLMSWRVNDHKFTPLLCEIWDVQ

Consider `CC(=O)CC(N)=O`, for which the outcome in [1], in [2], in [3], in assay [4], in assay [5] and in assay [6] was inactive. Besides, the call in assay [7], in assay [8], in [9], in assay [10], in assay [11] and in assay [12] was inactive. The result in [13], in assay [14], in assay [15], in assay [16], in [17] and in [18] was inactive.

As to `CC(C)CC(O)Cc1ccccc1` (configuration not stated), the result in assay [1], in assay [2], in assay [3], in [4], in assay [5] and in assay [6] was inactive. The molecule was called inactive in assay [7], in assay [8], in assay [9], in [10], in assay [11] and in assay [12]. In addition, the result in assay [13], in assay [14], in assay [15], in assay [16], in assay [17] and in [18] was inactive.

On to `CC1(C)O[C@@H]2C[C@H]3[C@@H]4C[C@H](F)C5=CC(=O)C=C[C@]5(C)[C@@]4(F)[C@@H](O)C[C@]3(C)[C@]2(C(=O)CO)O1`, for which the result in assay [1], in assay [2], in assay [3], in assay [4], in assay [6] and in assay [7] was inactive. Further, the molecule was called inactive in [8], in assay [9], in assay [10], in assay [12], in [13] and in [14]. The call in assay [15], in [16], in assay [17] and in assay [18] was inactive. Besides, the AC50 – broadly, the concentration giving half of the maximal activity seen – is 4.27 µM (active) in assay [5] and 0.563 µM (active) in assay [11].

In the case of `CC(C)COC(=O)C=Cc1ccccc1`, the outcome in assay [1], in assay [2], in assay [3], in assay [4], in assay [5] and in assay [6] was inactive. For the same molecule, the call in assay [7], in [8], in assay [9], in [10], in assay [19] and in assay [12] was inactive. The call in assay [13], in assay [14], in [15], in assay [17], in [18] and in [20] was inactive.
